Among the data in PubChem BioAssay (Tox21) are outcome, Potency and max activation values, retold here.

Assay [1] addresses Thyrotropin-releasing hormone receptor (Homo sapiens) (UniProt P34981). In words: qHTS assay to identify small molecule agonists of the thyrotropin-releasing hormone receptor (TRHR) signaling pathway (AID 1346891; calls by dose curve;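 further: HEK293 cells expressing TRHR with calcium dye readout; series mostly up to about 58 µM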). The method, boiled down:
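HEK293/TRHR cells, 1500 per well, 18 h 37 °C; Ca dye 2 h 37 °C; pin-tool compound addition (agonist mode); kinetic fluorescence 3 min, 1 s reads; 15 concentrations, triplicate.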
For orientation: qHTS replaces the single test concentration by a dilution series.

The nature of assay [2]: Human pregnane X receptor (PXR) small molecule agonists, qHTS cell viability counter screen (AID 1346977). Further: nearly all actives have a fitted effect of over 50% in size. The method, boiled down:
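Fluorescence read-out (CellTiter-Fluor) of viability in PXR-Luc HepG2 cells, multiplexed with the luciferase agonist read. Compounds in DMSO added after 5hr plating; 24hr total exposure at 37C, 5% CO2.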

Assay [3] is described as follows: Caspase-3/7 induction in HepG2 cells by small molecules, qHTS assay (AID 1346978). Further: nearly all actives have a fitted effect of over 15% in size. The method, boiled down:
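Caspase-3/7 induction was measured by Caspase-Glo 3/7 luminescence (30 min, room temperature) after a 17 hr compound exposure of wild-type HepG2 cells seeded at 2,000 per well and pre-incubated 5 hr.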

The nature of assay [4]: Caspase-3/7 induction in CHO-K1 cells by small molecules, qHTS cell viability counter screen (AID 1346979). Further: nearly all actives have a fitted effect of over 35% in size. The method, boiled down:
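CHO-K1 wt, 1,500 cells/well; 5hr pre-incubation 37C/5% CO2; compound pin transfer (DMSO); 16hr exposure; CellTiter-Fluor added, 1hr, fluorescence read.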

Assay [5] can be described thus: Caspase-3/7 induction in CHO-K1 cells by small molecules, qHTS assay (AID 1346980). Further: nearly all actives have a fitted effect of over 15% in size. The method, boiled down: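 Luminescent Caspase-Glo 3/7 read (30min, room temperature) quantified apoptosis induction. Cells were wild-type CHO-K1, treated with compound for 17hr at 37 C and 5% CO2.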
Assay [6] in a line: Caspase-3/7 induction in HepG2 cells by small molecules, qHTS cell viability counter screen (AID 1346981). Further: series mostly up to about 92 µM; nearly all actives have a fitted effect of over 30% in size. The method, boiled down:
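In this quantitative HTS counter screen, compounds delivered in DMSO were left on unmodified HepG2 cells for 16 hr at 37 C. Viability was then determined fluorometrically with CellTiter-Fluor, in parallel with caspase-3/7 induction in the same wells.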

Assay [7] addresses Nuclear receptor subfamily 1 group I member 2 (Homo sapiens) (UniProt O75469). As to the kind of experiment: Human pregnane X receptor (PXR) small molecule agonists, qHTS assay (AID 1346982). Further: nearly all actives have a fitted effect of over 35% in size. Further: potency means the concentration at half of the fitted maximal effect. The method, boiled down:
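Reporter HepG2 cells expressing PXR-Luc are cultured in charcoal-stripped FBS (5%), treated with compounds for 24 hr at 37 C, and assayed by ONE-Glo luminescence after 30 min at room temperature.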

For assay [8], the target named is Acetylcholinesterase (Homo sapiens) (UniProt P22303). In words: Acetylcholinesterase (AChE) small molecule antagonists: colormetric cell-based qHTS assay (AID 1347395; calls by dose curve; further: nearly all actives have a fitted effect of over 30% in size). The method, boiled down: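 SH-SY5Y cells; cpd 30 min 37 C; + DTNB/acetylthiocholine, 90 min 37 C; colorimetric thiocholine read; qHTS.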
Chain of Acetylcholinesterase (Homo sapiens) (P22303 whole entry, looked up): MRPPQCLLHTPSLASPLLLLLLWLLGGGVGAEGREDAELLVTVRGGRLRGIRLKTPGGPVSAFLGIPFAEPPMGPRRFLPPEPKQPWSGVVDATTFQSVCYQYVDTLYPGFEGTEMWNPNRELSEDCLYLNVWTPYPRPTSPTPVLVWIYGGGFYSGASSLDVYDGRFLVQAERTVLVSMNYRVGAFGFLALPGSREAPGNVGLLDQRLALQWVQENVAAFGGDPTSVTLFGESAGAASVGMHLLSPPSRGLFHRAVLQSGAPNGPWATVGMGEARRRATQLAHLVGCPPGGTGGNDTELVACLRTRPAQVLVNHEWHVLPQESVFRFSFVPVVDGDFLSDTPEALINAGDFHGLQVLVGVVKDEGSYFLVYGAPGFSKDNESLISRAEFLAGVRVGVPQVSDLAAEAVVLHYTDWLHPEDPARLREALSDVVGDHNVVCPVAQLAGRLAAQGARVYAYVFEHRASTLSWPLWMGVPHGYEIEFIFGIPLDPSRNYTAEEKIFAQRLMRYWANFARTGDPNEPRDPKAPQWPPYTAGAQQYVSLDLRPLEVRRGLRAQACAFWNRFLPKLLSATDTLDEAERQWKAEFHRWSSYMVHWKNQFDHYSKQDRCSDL
The target is the same in assay [9]. As to the kind of experiment: Acetylcholinesterase (AChE) small molecule antagonists: enzyme-based qHTS assay (AID 1347397; calls by dose curve; further: nearly all actives have a fitted effect of over 55% in size). As to conditions: Potency: AChE enzyme activity inhibition; outcome: AChE enzyme activity inhibition. The method, boiled down: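 First, recombinant human AChE (50 mU/mL as dispensed) received test compound or DMSO. Second, plates stood 30 min at room temperature. Third, DTNB and acetylthiocholine were added, followed by 10 min at room temperature and colorimetric detection.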

Assay [10] has the same target. In words: Acetylcholinesterase (AChE) small molecule antagonists: fluorescence cell-based qHTS assay (AID 1347398; calls by dose curve; further: nearly all actives have a fitted effect of over 50% in size). As to conditions: Potency: AChE activity; outcome: AChE activity. The method, boiled down:
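Homogeneous quantitative HTS format. SH-SY5Y cells seeded at 2,000 per well settle overnight at 37 C. Compound pretreatment runs 30 min (37 C, 5% CO2); substrate/probe mix then reacts 40 min at RT before reading 490/520 nm.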

For assay [11] the target is unchanged. In words: Acetylcholinesterase (AChE) small molecule antagonists: enzyme-based qHTS assay with human liver microsomes (AID 1347399; calls by dose curve; further: nearly all actives have a fitted effect of over 60% in size). The note with it: Potency: qHTS inhibition; outcome: qHTS inhibition. The method, boiled down: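 Recombinant human AChE (50 mU/mL in the enzyme mix) and human liver microsomes (0.25 mg/mL final) were preincubated with compound and NADPH (0.25 mg/mL final) for 30 min at 37 C. Acetylthiocholine/DTNB was then added; thiocholine was read colorimetrically after 10 min at room temperature.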

Assay [12] concerns the target Cytochrome P450 2D6 (Homo sapiens) (UniProt P10635). As to the kind of experiment: Cytochrome P450 Family 2 Subfamily D Member 6 (CYP2D6) small molecule antagonists: luciferase reporter qHTS assay (AID 1671196). Further: nearly all actives have a fitted effect of over 50% in size. Further: potency means the concentration at half of the fitted maximal effect. The method, boiled down:
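Test chemicals meet CYP2D6 plus proluciferin substrate (10 min, RT); NADPH regenerating solution then drives turnover for 1 h. Detection reagent halts the reaction; luminescence measured after 20 min.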
Background: Reporter assays use an easily measured gene product as a stand-in for the process of interest.

The target of assay [13] is Cytochrome P450 2C19 (Homo sapiens) (UniProt P33261). As to the kind of experiment: Cytochrome P450 Family 2 Subfamily C Member 19 (CYP2C19) small molecule antagonists: luciferase reporter qHTS assay (AID 1671197). Further: nearly all actives have a fitted effect of over 65% in size. Further: potency means the concentration at half of the fitted maximal effect. The method, boiled down:
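Quantitative high-throughput screen of the Tox21 library using CYP2C19 with proluciferin substrate. Reaction: NADPH regeneration, 37C, 1 h, after 10 min compound preincubation at room temperature. Readout: luminescence.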

For assay [14], the target named is Cytochrome P450 2C9 (Homo sapiens) (UniProt P11712). In words: Cytochrome P450 Family 2 Subfamily C Member 9 (CYP2C9) small molecule antagonists: luciferase reporter qHTS assay (AID 1671198). Further: nearly all actives have a fitted effect of over 50% in size. Further: potency means the concentration at half of the fitted maximal effect. The method, boiled down:
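Enzyme-substrate mix preincubated with compound 10 min at room temperature; reaction started with NADPH regeneration solution, 1 h 37C. Luminescent luciferin product read after 20 min detection reagent.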

For assay [15], the target named is Cytochrome P450 1A2 (Homo sapiens) (UniProt P05177). In words: Cytochrome P450 Family 1 Subfamily A Member 2 (CYP1A2) small molecule antagonists: luciferase reporter qHTS assay (AID 1671199). Further: nearly all actives have a fitted effect of over 50% in size. Further: potency means the concentration at half of the fitted maximal effect. The method, boiled down: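 Steps: enzyme-substrate mix dispensed; test compounds and furafylline control pinned in; 10 min room temperature; NADPH regeneration solution added, 1 h; reaction stopped with luciferin detection reagent; luminescence read after 20 min.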
Chain of Cytochrome P450 1A2 (Homo sapiens) (P05177 whole entry, looked up): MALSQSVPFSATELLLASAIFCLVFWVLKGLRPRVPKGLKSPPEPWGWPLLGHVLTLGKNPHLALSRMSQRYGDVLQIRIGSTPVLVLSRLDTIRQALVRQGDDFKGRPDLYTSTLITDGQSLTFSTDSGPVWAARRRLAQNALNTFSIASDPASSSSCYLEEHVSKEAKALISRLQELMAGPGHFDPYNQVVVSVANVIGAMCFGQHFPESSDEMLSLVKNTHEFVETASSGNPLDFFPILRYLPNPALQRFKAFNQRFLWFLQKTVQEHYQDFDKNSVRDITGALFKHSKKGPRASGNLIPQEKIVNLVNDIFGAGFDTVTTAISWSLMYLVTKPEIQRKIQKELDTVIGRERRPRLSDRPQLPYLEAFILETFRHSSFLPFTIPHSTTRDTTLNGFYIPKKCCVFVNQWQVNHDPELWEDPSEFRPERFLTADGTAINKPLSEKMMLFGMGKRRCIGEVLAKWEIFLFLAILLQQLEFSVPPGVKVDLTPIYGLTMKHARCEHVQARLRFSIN

For assay [16], the target named is Nuclear receptor subfamily 1 group I member 2 (Rattus norvegicus) (UniProt Q9R1A7). In words: Rat pregnane X receptor (rPXR) activation by small molecules, qHTS assay (AID 1346983). Further: nearly all actives have a fitted effect of over 20% in size. As to conditions: rPXR luciferase reporter cells, One-Glo luminescence, 24 h; hits give high values. The method, boiled down: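 Luminescent readout (One-Glo luciferase, 30 min room temperature) followed 24 hr compound treatment at 37 C of rPXR cells plated 2,000 per well and preincubated 5hr; qHTS format with compounds delivered in DMSO.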

The target of assay [17] is Nuclear receptor subfamily 1 group I member 2 (Homo sapiens) (UniProt O75469). As to the kind of experiment: Human pregnane X receptor (PXR) activation by small molecules, qHTS assay (AID 1346985). Further: nearly all actives have a fitted effect of over 40% in size. The method, boiled down:
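DPX-2 cells (HepG2 co-transfected with a PXR response element and a CYP3A4-promoter luciferase construct) were seeded at 2,000 per well, rested 5 hr at 37C, then exposed to DMSO-dissolved compounds for 24 hr. Activation was read as luciferase luminescence.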

Assay [18] deals with Cytochrome P450 3A4 (Homo sapiens) (UniProt P08684). As to the kind of experiment: Cytochrome P450 Family 3 Subfamily A Member 4 (CYP3A4) small molecule antagonists: luciferase reporter qHTS assay (AID 1671201). The method, boiled down:
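Luminescent readout (RLU) proportional to CYP3A4 activity, from luciferin generated off a proluciferin substrate. Enzyme–substrate mix plus compound 10 min at room temp, NADPH regeneration 1 h, detection reagent 20 min.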

In assay [19] the target is Voltage-gated inwardly rectifying potassium channel KCNH2 (Homo sapiens) (UniProt Q12809). As to the kind of experiment: Human Ether-a-go-go-Related Gene (hERG) channel small molecule antagonists: fluorescence cell-based qHTS assay (AID 1671200). The method, boiled down:
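Read-out: thallium influx as a surrogate for potassium, tracked as fluorescence (480 nm ex/540 nm em) every second for 2 min after Stimulus Buffer addition in dye-loaded hERG-U2OS cells.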

A number with no mark means an inactive call. Records with an inconclusive call do not appear. The source made the active and inactive calls. Unless noted, the call rests on the fitted dose curve; in most records, active means well fitted curve in the direction sought with a large enough effect in the repeat runs; inconclusive means weak or mixed curves; inactive means no such curve, though single readings can be large; an effect the other way counts as inactive or inconclusive.
On the % scale 0 is the no-effect control and ±100 the full control effect.

Chain of Nuclear receptor subfamily 1 group I member 2 (Homo sapiens) (O75469 whole entry, looked up): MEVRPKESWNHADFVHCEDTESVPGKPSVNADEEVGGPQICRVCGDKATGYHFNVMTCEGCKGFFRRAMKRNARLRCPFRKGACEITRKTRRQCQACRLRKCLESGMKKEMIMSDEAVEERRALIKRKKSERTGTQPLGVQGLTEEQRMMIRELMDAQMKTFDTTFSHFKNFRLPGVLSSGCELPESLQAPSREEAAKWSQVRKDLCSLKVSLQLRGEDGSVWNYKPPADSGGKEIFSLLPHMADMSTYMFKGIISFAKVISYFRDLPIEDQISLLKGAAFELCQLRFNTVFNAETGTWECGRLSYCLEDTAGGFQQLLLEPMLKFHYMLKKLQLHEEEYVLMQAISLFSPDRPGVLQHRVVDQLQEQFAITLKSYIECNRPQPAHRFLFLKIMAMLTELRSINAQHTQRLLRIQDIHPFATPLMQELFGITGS
Chain of Cytochrome P450 2C9 (Homo sapiens) (P11712 whole entry, looked up): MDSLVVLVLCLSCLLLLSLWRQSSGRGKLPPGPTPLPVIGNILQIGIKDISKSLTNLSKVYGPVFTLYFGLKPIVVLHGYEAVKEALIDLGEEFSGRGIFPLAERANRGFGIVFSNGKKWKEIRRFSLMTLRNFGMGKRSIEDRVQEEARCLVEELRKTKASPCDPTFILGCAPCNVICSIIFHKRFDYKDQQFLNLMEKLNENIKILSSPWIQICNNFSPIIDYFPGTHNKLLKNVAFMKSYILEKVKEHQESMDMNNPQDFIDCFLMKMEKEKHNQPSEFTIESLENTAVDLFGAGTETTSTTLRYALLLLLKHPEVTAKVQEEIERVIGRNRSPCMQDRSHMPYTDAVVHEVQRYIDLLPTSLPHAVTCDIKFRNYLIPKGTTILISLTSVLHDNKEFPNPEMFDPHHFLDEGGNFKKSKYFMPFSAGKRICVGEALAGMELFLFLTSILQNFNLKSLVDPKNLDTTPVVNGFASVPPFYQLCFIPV
Chain of Cytochrome P450 2D6 (Homo sapiens) (P10635 whole entry, looked up): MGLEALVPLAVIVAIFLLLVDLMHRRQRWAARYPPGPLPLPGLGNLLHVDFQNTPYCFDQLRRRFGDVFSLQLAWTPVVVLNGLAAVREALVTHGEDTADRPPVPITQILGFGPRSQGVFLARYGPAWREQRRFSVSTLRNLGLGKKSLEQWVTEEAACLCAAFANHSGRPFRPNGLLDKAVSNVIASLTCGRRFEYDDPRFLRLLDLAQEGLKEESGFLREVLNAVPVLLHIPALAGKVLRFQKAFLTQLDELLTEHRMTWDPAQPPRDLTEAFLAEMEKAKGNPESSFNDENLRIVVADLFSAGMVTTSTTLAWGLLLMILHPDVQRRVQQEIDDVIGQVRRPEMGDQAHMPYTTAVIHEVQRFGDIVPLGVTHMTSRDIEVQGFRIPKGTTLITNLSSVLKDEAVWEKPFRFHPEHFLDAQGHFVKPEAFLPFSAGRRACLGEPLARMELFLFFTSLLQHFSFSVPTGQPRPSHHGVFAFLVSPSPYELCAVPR
Chain of Cytochrome P450 2C19 (Homo sapiens) (P33261 whole entry, looked up): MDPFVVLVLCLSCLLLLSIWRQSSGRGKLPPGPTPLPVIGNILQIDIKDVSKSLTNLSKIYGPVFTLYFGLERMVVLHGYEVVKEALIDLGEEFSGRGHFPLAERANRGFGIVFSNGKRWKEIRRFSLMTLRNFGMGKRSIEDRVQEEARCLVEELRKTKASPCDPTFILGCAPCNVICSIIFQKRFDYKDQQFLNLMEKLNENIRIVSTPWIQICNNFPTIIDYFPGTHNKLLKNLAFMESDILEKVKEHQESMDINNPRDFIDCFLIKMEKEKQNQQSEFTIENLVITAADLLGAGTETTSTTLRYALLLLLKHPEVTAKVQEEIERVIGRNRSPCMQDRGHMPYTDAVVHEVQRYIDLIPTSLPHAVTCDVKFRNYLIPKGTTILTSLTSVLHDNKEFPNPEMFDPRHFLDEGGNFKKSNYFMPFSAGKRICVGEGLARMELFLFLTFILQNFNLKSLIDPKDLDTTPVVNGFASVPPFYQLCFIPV
Chain of Voltage-gated inwardly rectifying potassium channel KCNH2 (Homo sapiens) (Q12809 whole entry, looked up): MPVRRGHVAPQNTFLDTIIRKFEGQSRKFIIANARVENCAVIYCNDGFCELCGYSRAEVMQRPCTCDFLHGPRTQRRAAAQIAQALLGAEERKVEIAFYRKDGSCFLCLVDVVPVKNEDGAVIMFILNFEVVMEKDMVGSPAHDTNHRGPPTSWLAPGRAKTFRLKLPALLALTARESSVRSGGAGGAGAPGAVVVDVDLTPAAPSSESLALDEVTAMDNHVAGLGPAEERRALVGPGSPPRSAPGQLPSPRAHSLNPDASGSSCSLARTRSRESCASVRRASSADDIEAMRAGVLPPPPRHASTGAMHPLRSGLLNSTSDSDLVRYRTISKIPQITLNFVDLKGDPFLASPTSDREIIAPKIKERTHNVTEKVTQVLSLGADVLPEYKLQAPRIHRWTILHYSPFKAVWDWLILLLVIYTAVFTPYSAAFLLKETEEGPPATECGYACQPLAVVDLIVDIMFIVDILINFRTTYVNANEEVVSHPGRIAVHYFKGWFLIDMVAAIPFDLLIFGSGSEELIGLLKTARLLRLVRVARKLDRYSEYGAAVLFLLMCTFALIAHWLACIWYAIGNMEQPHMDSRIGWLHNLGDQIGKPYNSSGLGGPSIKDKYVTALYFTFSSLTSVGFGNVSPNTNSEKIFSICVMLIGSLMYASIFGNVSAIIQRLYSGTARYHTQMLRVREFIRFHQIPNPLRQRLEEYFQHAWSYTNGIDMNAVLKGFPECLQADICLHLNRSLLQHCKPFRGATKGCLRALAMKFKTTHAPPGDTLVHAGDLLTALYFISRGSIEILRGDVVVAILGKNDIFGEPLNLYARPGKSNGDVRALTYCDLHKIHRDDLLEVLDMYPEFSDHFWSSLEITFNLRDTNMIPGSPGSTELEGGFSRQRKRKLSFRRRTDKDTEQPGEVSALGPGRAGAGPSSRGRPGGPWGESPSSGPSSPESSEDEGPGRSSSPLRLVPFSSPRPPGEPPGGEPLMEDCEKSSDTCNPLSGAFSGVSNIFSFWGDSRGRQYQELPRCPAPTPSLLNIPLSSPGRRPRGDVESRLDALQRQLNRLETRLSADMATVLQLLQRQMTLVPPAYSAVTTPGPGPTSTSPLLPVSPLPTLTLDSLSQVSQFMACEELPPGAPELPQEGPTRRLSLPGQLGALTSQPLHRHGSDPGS
Chain of Cytochrome P450 3A4 (Homo sapiens) (P08684 whole entry, looked up): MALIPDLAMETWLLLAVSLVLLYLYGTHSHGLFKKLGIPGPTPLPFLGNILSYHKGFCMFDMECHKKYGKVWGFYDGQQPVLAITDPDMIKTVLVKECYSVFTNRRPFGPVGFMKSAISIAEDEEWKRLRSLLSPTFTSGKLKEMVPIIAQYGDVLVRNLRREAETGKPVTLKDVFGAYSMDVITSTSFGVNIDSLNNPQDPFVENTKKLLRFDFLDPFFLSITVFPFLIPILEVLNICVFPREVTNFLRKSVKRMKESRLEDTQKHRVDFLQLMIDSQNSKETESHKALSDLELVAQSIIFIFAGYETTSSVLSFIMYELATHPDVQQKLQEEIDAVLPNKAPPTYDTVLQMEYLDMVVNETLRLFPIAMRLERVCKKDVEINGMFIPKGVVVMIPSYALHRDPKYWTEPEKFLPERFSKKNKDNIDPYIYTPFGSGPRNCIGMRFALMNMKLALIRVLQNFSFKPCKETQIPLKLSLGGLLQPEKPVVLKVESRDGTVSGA

For the compound `CC(Cc1ccccc1)NCCCCl` (configuration not stated), the compound was called inactive in assay [1], in assay [3] and in assay [5]. The Potency entry in [2], in [4], in assay [6], in [7], in assay [8] and in assay [9] was “inactive” in each case. Also, the Potency result in [10], in [11], in assay [13], in [14] and in assay [15] was “inactive” throughout. In addition, the Potency in assay [12] is 1.74 µM (active).

On to `CCC(C(N)=O)N1CCCC1=O` (configuration not stated), for which the call in assay [1], in [3] and in [5] was inactive. Moreover, the Potency result in [2], in [4], in assay [6], in assay [7], in assay [17] and in assay [8] was “inactive” in each case. The Potency entry in assay [10], in assay [11], in assay [13], in assay [14], in [15] and in assay [18] was “inactive” each time. Besides, the max activation in assay [16] was 4.65%.

Turning to `CCOC1Oc2ccc(OS(C)(=O)=O)cc2C1(C)C` (configuration not stated), the call in assay [1], in assay [3] and in [5] was inactive. In addition, the Potency result in assay [2], in assay [4], in assay [6], in assay [8], in assay [9] and in assay [10] was “inactive” in each case. Also, the Potency entry in [11], in assay [19] and in assay [18] was “inactive” throughout. Moreover, the Potency in [7] was 21.5 µM (active); in [12], 35.3 µM (active); in assay [13], 3.96 µM (active); in assay [14], 22.3 µM (active); in assay [15] it was 35.3 µM (active).

Turning to `CC(C)(C)C(=O)Cl`, the call in assay [1], in [3] and in assay [5] was inactive. For the same compound, the Potency entry in assay [2], in assay [4], in assay [6], in [7], in assay [8] and in assay [9] was “inactive” throughout. The Potency result in [10], in [11], in [12], in [13], in [14] and in assay [15] was “inactive” in each case. The Potency result in assay [19] and in assay [18] was “inactive” throughout.

In the case of `CC(C)c1ccc(O)cc1`, the call in assay [1], in [3] and in assay [5] was inactive. Moreover, the Potency entry in [2], in [4], in [6], in [7], in assay [8] and in assay [9] was “inactive” each time. In addition, the Potency entry in [10], in [11], in assay [12], in assay [13] and in assay [18] was “inactive” each time. Moreover, the Potency in assay [15] was 22.4 µM (active).

Consider `CCOC(=O)COc1ccc(Cl)cc1Cl`, for which the outcome in assay [1], in assay [3] and in [5] was inactive. Besides, the Potency result in [2], in assay [4], in [6], in assay [7], in [8] and in [9] was “inactive” each time. Besides, the Potency result in assay [10], in [11], in assay [12], in assay [19] and in [18] was “inactive” in each case. Moreover, the values for the Potency in [13] and in [15] were 22.4 µM (active) and 31.7 µM (active), respectively.

For the compound `CCCCOC(C)=O`, the compound was classed as inactive in assay [1], in assay [3] and in [5]. In addition, the Potency entry in assay [2], in assay [4], in assay [6], in [7], in assay [8] and in assay [9] was “inactive” each time. In addition, the Potency result in assay [10], in assay [11], in assay [12], in assay [13], in [14] and in assay [18] was “inactive” each time.

Regarding `CN(C)C1CCCCC1`, the result in assay [1], in assay [3] and in assay [5] was inactive. Also, the Potency entry in assay [2], in [4], in assay [6], in [7], in [8] and in [9] was “inactive” throughout. Moreover, the Potency result in assay [10], in [11], in [12], in assay [13], in assay [14] and in [19] was “inactive” throughout. In addition, the Potency result in assay [18] is “inactive”.
